Screening data: PubChem, National Center for Advancing Translational Sciences (NCATS)
Only some compounds are listed: those with a hit (about 2.8% of all), similar ones and a draw of the others.
KDM5B inhibitor = Primary screen for KDM5B Histone Demethylases FDH-coupled qHTS. KDM5B demethylase, FDH-coupled NADH fluorescence (FDH is formaldehyde dehydrogenase). Potency, µM (titrated, usually from 57.7 µM), hits mostly inhibitors. 2.6% of 220,000 active. AID 1347165, 2019; active = well fitted inhibition curve with a large enough effect; inconclusive = small, poorly fitted or top-dose-only effect; inactive = no such curve, though single readings can be large or run the other way; note: potency is the fitted concentration of half-maximal effect; 0% is about no effect; nearly all actives have a fitted effect of over 70% in size
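qHTS format, multiple compound concentrations. Buffer 50 mM HEPES pH 7.5/0.01% Tween-20; 200 nM KDM5BΔAP final; 10 min compound preincubation; substrate-mix levels 12.5 µM peptide, 25 µM α-KG, 0.25 mM NAD⁺; 30 min RT; ΔRFU.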
IP6K1 inhibitor = Primary qHTS assay for small molecule inhibitors of Inositol hexaphosphate kinase 1 (IP6K1). Inositol hexakisphosphate kinase 1 (Homo sapiens), Q92551. activity change, % (series mostly up to about 58 µM). AID 1645851, 2021. IP6K1 kinase, ADP-Glo luminescence, 2 h; hits give low values. 0.81% of 140,000 active; in the data active = activity change below about -25%; note: % is set by controls: 0 for no effect and ±100 for the full control effect
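ADP-Glo luminescence measures ADP made by human IP6K1 during a 2 h RT reaction with ATP/IP6 (mix at 1.3 mM/130 uM); top library doses 57.5 and 19.1 uM final.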
* = called active by the depositor; i = inactive; ? = inconclusive; / = no result given; ! = a repeat was not active.

SMILES	KDM5B inhibitor	IP6K1 inhibitor
Cc1nc(-c2ccccc2)n(Cc2nc(-c3ccccc3)oc2C)c(=O)c1CCO	i	-9
O=S(=O)(c1cccs1)N1CCCC2(C1)Nc1cccnc1NC2=NC1CCCC1 (stereo unspecified)	11µM*	14
COc1ccc(-c2cc(-c3ccc4cn[nH]c4c3)cn3cncc23)cn1	10µM*	-8
O=C(NCC1CCCCC1)c1cccnc1N1CC2CC(C1)[C@H]1CCCC(=O)N1C2 (stereo partly specified)	?	20
COCCN[C@@H]1C[C@@H]2c3[nH]c4ccccc4c3C[C@@H](C(=O)OC)N2[C@H](c2ccccc2)C1	?	-3
COCCN1Cc2ccc(NCc3ccccc3)nc2C(C)(C(=O)NCc2ccccc2)C1 (stereo unspecified)	28µM*	7
COc1ccc(C(=O)NCc2nnc3ccc(-c4ccc(Cl)cc4)nn23)cc1F	?	-2
CC(C)c1noc(-c2cccn3c(CNC(=O)C(C)c4ccccc4)nnc23)n1 (stereo unspecified)	14µM*	14
CCc1noc(-c2cccn3c(CNC(=O)C(C)Oc4ccccc4)nnc23)n1 (stereo unspecified)	?	-3
O=C(Nc1cccc(F)c1)c1cc(-c2ccc[nH]2)n[nH]1	i	26
CS(=O)(=O)Nc1ccc(C2(C(=O)N3CCN(c4ccccn4)CC3)CCCCC2)cc1	22µM*	10
CCCCCCCCCc1ccc(-c2ccc(CCCCCCC)cc2)nc1	i	/
CC1(CNc2ccccc2)COc2ccc(C(=O)NCCc3ccccn3)cc2N1 (stereo unspecified)	22µM*	-15
COc1ccc(C2CCCN2Cc2coc(-c3ccc(C)cc3C)n2)cc1 (stereo unspecified)	i	/
O=C(c1ccc(Cl)cc1)N1CC2(CCCN2CC2CC2)Cc2ccccc21 (stereo unspecified)	?	-17
Cc1cc(C)cc(C(=O)NCc2nnc3c(-c4nc(C5CC5)no4)cccn23)c1	?	1
O=C1CN(Cc2ccc(-c3ccccc3)cc2)CCN1c1ccc(Cl)nn1	i	17
COc1ccc(CNC(=O)[C@@H]2Cc3nc[nH]c3CN2Cc2ccc(OC)c3ccccc23)cc1	?	11
Cc1ccc(CNC(=O)c2ccc3c(c2)c(C)c(C)n3Cc2ccccc2)o1	?	23
CC1(CCCCN2CCOCC2)COc2ccc(C(=O)NCc3ccc(F)cc3)cc2N1 (stereo unspecified)	28µM*	-1
Cn1ncc2c(C(=O)NC3CCCC3)cc(-c3ccccc3F)nc21	/	10
O=C(Cn1cccc1-c1nc(-c2ccc3c(c2)OCO3)no1)NCc1ccc(F)cc1	?	17
CNC(=O)c1cccc(-c2cnc3[nH]cc(CC(=O)Nc4cccc(F)c4)c3c2)c1	i	-8
Cc1cn2nc(C(=O)NC3CCCCCC3)cc2c(N2CCSCC2)n1	?	-6
CC1(CCCCN2CCOCC2)COc2ccc(C(=O)Nc3ccc(Cl)cc3)cc2N1 (stereo unspecified)	25µM*	3
SMILES	KDM5B inhibitor	IP6K1 inhibitor
CCN(CC)S(=O)(=O)c1ccc2[nH]c(=O)cc(C(=O)N(C)Cc3ccccc3C)c2c1	i	/
Cc1ccccc1C(=O)N1CCC2(CC1)CN(c1ncccn1)CC2CO (stereo unspecified)	32µM*	12
CCOC(=O)C1=CN(c2cc(C)cc(C)c2)C=C(C(=O)OCC)C1c1ccc2c(c1)OCO2	i	/
CCN(c1ccc(-c2csc(C3CC3)n2)cc1)S(C)(=O)=O	i	/
CCn1c2ccccc2c2cc(CN3CCN(Cc4ccc(OC)c(OC)c4)CC3)ccc21	?	-18
c1cc(-c2noc([C@@H]3Cc4nc[nH]c4CN3CC3CCCCC3)n2)ccn1	35µM*	3
O=C(Cc1ccc(O)cc1)N1Cc2ccccc2CC2(CCN(Cc3ccncc3)C2)C1 (stereo unspecified)	i	-11
O=C(c1nnc(CNc2ccccn2)n1-c1cccnc1)N1CCC[C@@H]1C(c1ccccc1)c1ccccc1	13µM*	0
COc1nccnc1NC1CCN(C(=O)NC2CCCC2)CC1	28µM*	-7
O=C(c1cccc2[nH]ccc12)N1CC(Oc2cccc(-c3nc(-c4ccccc4)no3)c2)C1	25µM*	-2
COc1ccc(N2CCN(S(=O)(=O)CCNC(=O)Cc3ccc(-c4ccccc4)cc3)CC2)cc1	i	-27*
CNC(=O)c1cccc(-c2cnc3[nH]cc(CC(=O)NC4CCC4)c3c2)c1	i	-8
CCOc1ccc2c(n1)CCN(C(=O)Cc1ccccc1)C2	i	-10
O=C(CCc1conc1-c1cccc(F)c1)NCc1ccc(F)cc1	i	16
COc1cc(F)ccc1-c1cc2c(ccn2C)c(C(=O)NCc2cccnc2)n1	40µM*	-1
Cc1cn2cc(C(=O)N3CCCCC3c3ccc(F)cc3)ccc2n1 (stereo unspecified)	?	3
O=C(CCc1ncc(-c2ccccc2)o1)NCCSCc1ccccc1	i	/
COCCN1C(=O)c2ccccc2C(C(=O)NCc2ccccc2OC)C12CCCC2 (stereo unspecified)	18µM*	12
O=C(NCCCN1CCOCC1)c1ccc(N2CCOCC2)c([N+](=O)[O-])c1	i	/
Cc1n[nH]c(C)c1C(NC(=O)c1c(C)c2cccc(C)c2n1C)C(=O)O (stereo unspecified)	i	-6
COc1ccc(Nc2ccnc(N3CCN(C(=O)Cc4cccc(Cl)c4)CC3)n2)cc1	/	-9
CC(NC(=O)c1ccc2nccn2c1)c1ccc(F)cc1 (stereo unspecified)	35µM*	-8
Cc1ccc(C2(O)CCN(c3cc(C(F)(F)F)ccn3)CC2)nc1	25µM*	2
CC(C(=O)Nc1ccc(C(F)(F)F)cc1)N(C)C (stereo unspecified)	i	/
c1cnc2nc(C3CCCN3)[nH]c2c1 (stereo unspecified)	13µM*!	22
SMILES	KDM5B inhibitor	IP6K1 inhibitor
CC(Oc1ccccc1C(N)=O)C(=O)Nc1ccccc1C(F)(F)F (stereo unspecified)	i	/
O=C(NC1CCCC1)C1CCCCN1Cc1ccc(-c2ccsc2)cc1 (stereo unspecified)	/	-4
CCc1nc2nc(C)cc(Nc3cc(C)ccc3C)n2n1	i	-11
c1csc(-c2nc(NC3CCCC3)c3ccccc3n2)c1	i	/
O=C(CCCc1ccccc1)NCC(=O)N1CCN(c2ccccn2)CC1	28µM*	22
CN(c1ccccc1)c1cc(=O)c2ccnc(Nc3cccnc3)c2o1	?	-10
O=C(c1cc(C2CC2)nc2onc(C3CCNCC3)c12)N1CCOCC1	56µM*	1
Cc1ccccc1C(=O)NC1CCN(C(=O)c2ccc(-c3ncccc3C#N)cc2)CC1	/	31
N#Cc1ccccc1Sc1ccccc1C(=O)OCC(=O)c1ccc2c(c1)OCCO2	i	/
COc1cccc(CC(=O)N2CCC(N3C(=O)C(OCC4CC4)C34CCCCC4)CC2)c1 (stereo unspecified)	i	-3
O=C(Nc1ccc(SC2CCCC2)cc1)C1CCC1	i	/
CC1(C(=O)NCc2ccccc2)COCc2cnc(Nc3ccccc3)nc21 (stereo unspecified)	i	0
CCOc1ccc(-c2cc3c(=O)n(CCNC(=O)c4ccc(C)c(C)c4)ccn3n2)cc1	18µM*	-6
CCCCNc1nc2c(-c3cccc(C)c3)nnn2c2ccccc12	i	15
COc1ccc(-c2nc3cc(C)ccn3c2NC(=O)c2ccc(C)c(C)c2)cc1	?	-14
COc1ccccc1C1CNC(=O)c2nc(-c3cc(C(C)(C)C)[nH]n3)[nH]c2C1 (stereo unspecified)	i	7
CNC(=O)CCn1ncc2cc(OCc3ccccc3-c3ccc(OC)cc3C)ccc21	?	-9
